# Compound activity deposited in PubChem by several laboratories.
# A selection: hits, their analogues and other compounds. The true share with any hit is near 1.5%.
# miR122 inh = miR-122 Renilla sensor signal increase in Huh7, primary screen, miR-122 inhibitor project, cell-based, single point, plate reader. 0.3% of 340,000 active. Huh7 miR-122 Renilla luciferase sensor, 48 h; neutral wells = 0, positive control = 100. activation (reporter increase), % at 12.5 µM;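 active = mean replicate activation score at least 90 and every replicate individually at or above 90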;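 also: higher luciferase means less miR-122 activity so hits act as miR-122 inhibitors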
# RAD54 inh = inhibitors of human RAD54 branch migration, primary screen, biochemical, fluorescence, single point; DNA repair and recombination protein RAD54-like (Homo sapiens), Q92698; 0.14% of 360,000 active; inhibition, % at 10.4 µM; RAD54 Holliday junction branch migration, FAM/BHQ fluorescence; AID 602329, 2012;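 active = mean normalized replicate activity at least 40 and at least half of replicates scoring 40 or more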;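 also: 0% = median of neutral control wells and 100% = median of positive control wells; inhibitors cause a drop in the FAM fluorescence signal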
# Target sequence (Q92698 whole entry, looked up): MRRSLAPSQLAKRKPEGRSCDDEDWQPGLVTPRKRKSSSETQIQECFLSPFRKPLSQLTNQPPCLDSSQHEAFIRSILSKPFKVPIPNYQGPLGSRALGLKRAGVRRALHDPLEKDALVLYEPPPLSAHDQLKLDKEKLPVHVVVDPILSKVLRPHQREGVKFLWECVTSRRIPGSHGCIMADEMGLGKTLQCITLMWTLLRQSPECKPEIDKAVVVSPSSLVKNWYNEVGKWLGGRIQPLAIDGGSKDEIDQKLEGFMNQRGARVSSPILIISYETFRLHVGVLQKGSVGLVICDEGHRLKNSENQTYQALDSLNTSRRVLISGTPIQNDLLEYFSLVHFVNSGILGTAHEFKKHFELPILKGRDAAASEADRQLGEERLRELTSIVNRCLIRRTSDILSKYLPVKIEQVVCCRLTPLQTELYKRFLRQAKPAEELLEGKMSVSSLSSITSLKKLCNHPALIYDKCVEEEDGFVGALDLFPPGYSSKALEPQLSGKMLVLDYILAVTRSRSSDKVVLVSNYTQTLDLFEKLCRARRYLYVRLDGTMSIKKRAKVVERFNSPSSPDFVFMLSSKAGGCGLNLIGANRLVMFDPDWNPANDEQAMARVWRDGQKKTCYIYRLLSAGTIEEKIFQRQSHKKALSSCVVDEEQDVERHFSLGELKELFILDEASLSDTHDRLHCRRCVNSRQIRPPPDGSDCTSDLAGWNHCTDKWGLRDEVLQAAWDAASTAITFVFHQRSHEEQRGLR
# RAD52 anneal inh = RAD52 DNA annealing inhibitors, primary screen, biochemical, FRET, single point, set 2; DNA repair protein RAD52 homolog (Homo sapiens), P43351; recombinant RAD52 DNA annealing, FRET fluorescence; inhibition, % at 18.7 µM; 0.46% of 360,000 active;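 active = every replicate showing at least 50% inhibition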
# N-glyco inh = increase of ERlucT glycosylation luciferase signal, primary screen, N-linked glycosylation inhibitor project, D54 ERlucT cells, luminescence, set 2 | D54 ERlucT glycosylation luciferase reporter, 24 h; percent of 100 nM tunicamycin response | reporter increase, % at 12.5 µM | 0.23% of 360,000 active;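 active = mean luciferase reporter signal, scaled so untreated is 0 and the glycosylation-blocking control 100, at or above a set limit in every replicate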;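 also: luciferase carries N-glycosylation sites so blocking glycosylation raises the light; 0% = median of neutral control wells and 100% = median of 100 nM tunicamycin wells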
# DNA FID counter = compounds displacing fluorescent DNA intercalator, primary screen, artefact control for HCV NS3 helicase inhibitor project, biochemical, FID fluorescence; DNA fluorescent intercalator displacement; inhibition, % at 7.9 µM; 0.17% of 290,000 active; AID 1845, 2009; in the data active = inhibition above about 37%;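 also: 0% = vehicle and 100% = reference compound; higher means more ethidium bromide displaced from hairpin DNA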
# NRP1-CendR mod = modulators of CendR peptide binding to NRP-1, primary screen, biochemical, fluorescence polarization, uHTS. FAM-RPARPAR peptide binding to NRP-1. 0.85% of 360,000 active. inhibition, % at 25 µM. Neuropilin-1 (Homo sapiens), O14786;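 active = inhibition or corrected inhibition above about 18%, plus a signal ratio from 0.5 to 1.5, limit read from the data, passing the limit was not always enough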
# An asterisk follows results filed as active; x = not tested or not shown; [ ] = remark or other dose.
SMILES,miR122 inh,RAD54 inh,RAD52 anneal inh,N-glyco inh,DNA FID counter,NRP1-CendR mod
CCN(CC)CCNC(=O)c1cc(S(=O)(=O)N2CCc3ccccc32)cn1C,x,13,-5,-4,13,1
Cc1noc(C)c1NC(=O)Nc1cccc2c1O[C@H](CN(C)C(=O)NC1CCCCC1)[C@@H](C)CN([C@H](C)CO)C2=O,42[16.7 µM],-2,10,3,x,25*
COc1ccc(OCC(=O)O/N=C(\N)Cc2ccc(Cl)cc2Cl)cc1,-3,11,x,-1,-2,46*
COc1cccc(CC(NC(C)=O)C(=O)NC2CCN(C(=O)c3ccc(Cl)cc3)CC2)c1 (configuration not stated),x,-5,-3,-1,-31,19*
CCS(=O)(=O)c1ccc(C=NNc2nc3ccccc3o2)cc1,x,x,-2,-3,x,18*
O=C(COc1ccccc1F)Nc1cc(S(=O)(=O)Nc2cccc(Cl)c2)ccc1O,x,6,-2,3,x,25*
C[C@H](CO)N1C[C@H](C)[C@@H](CN(C)CC2CCCCC2)Oc2c(NC(=O)c3ccncc3)cccc2C1=O,127*[16.7 µM],-7,-9,x,x,x
NS(=O)(=O)c1ccc(CCNC(=O)COc2ccc3c4c(c(=O)oc3c2)CCC4)cc1,-1,-17,-2,1,88*,22
Cc1ccc(C)c(OCC(=O)N/N=C\c2cccn2C)c1,x,x,-6,-2,-13,35*
CCN(CC)CCn1c(=N)n(CC(O)COc2ccccc2)c2ccccc21 (configuration not stated),2,-6,2,-2,37*,-5
C[C@@H]1CN([C@H](C)CO)C(=O)CCCn2nncc2CO[C@H]1CN(C)S(=O)(=O)c1cn(C)cn1,-2,-1,-8,1,x,27*
CC(C)Cc1nc2sc3c(=O)[nH]cnc3c2c2c1CCC2,126*,-4,x,3,-1,-17
CN(C)CCN(C(=O)c1ccc2c(c1)OCCO2)c1nc2cc3c(cc2s1)OCO3,-3,34,0,-5,19,25*
Cc1ccc(S(=O)(=O)N2CCOCC2)cc1NCC(=O)Nc1ccc(OC(F)(F)F)cc1,x,x,-4,-1,x,20*
COC(C[C@H]1O[C@@H]1[C@H](O)[C@H](C)OCc1ccccc1)OC,-7,5,0,1,x,26*
C[C@@H]1CCCCO[C@@H](CN(C)C(=O)Cc2ccccc2)[C@H](C)CN([C@@H](C)CO)C(=O)c2cc(NS(=O)(=O)c3ccccc3)ccc2O1,-5[16.7 µM],-9,2,x,x,x
CC(C)CNc1oc(-c2ccccc2Cl)nc1C#N,x,x,-11,-2,-16,26*
C[C@H](CO)N1C[C@H](C)[C@H](CN(C)S(C)(=O)=O)Oc2ccc(NC(=O)CCN3CCOCC3)cc2CC1=O,3[16.7 µM],-3,-23,x,x,x
N=c1c2c(-c3ccccc3)c(-c3ccccc3)n(Cc3ccccc3)c2ncn1CCCn1ccnc1,x,6,x,-1,40*,-1
N#Cc1c(Nc2ccccc2)sc(C(=O)c2ccccc2)c1N,4,x,x,0,2,7
C[C@@H]1CN([C@H](C)CO)C(=O)c2c(c3ccccc3n2C)-c2ccccc2CO[C@@H]1CN(C)Cc1ccc2c(c1)OCCN2C,x,x,45,x,x,x
Cn1nccc1C(=O)N1CCN(C23CC4CC(CC(C4)C2)C3)CC1,-2,7,-3,4,-7,31*
COc1ccc(S(=O)(=O)Nc2ccc(CC#N)cc2)cc1,164*,-3,x,0,0,-2
CN1CCN(c2ccc(Cl)cc2NC(=O)c2cc(=O)[nH]c3ccccc23)CC1,-3,12,-2,-1,x,14
C[C@H](CO)N1C[C@H](C)[C@H](CN(C)C(=O)Nc2ccc(F)cc2)Oc2c(NS(C)(=O)=O)cccc2C1=O,0[16.7 µM],-11,-8,x,x,x
SMILES,miR122 inh,RAD54 inh,RAD52 anneal inh,N-glyco inh,DNA FID counter,NRP1-CendR mod
COc1ccc(COc2cc(-c3cccc(OC)c3)nc3ccc(NC(=O)c4ccc(N(C)C)cc4)cc23)cc1,36,0,x,16,-16,28*
OC(COc1ccc(CNCCc2ccc(C(F)(F)F)cc2)cc1)CN1CCCCC1 (configuration not stated),x,x,18,-5,42*,2
Cc1ccc(S(=O)(=O)Nc2ccc3c(c2)CC(=O)N([C@@H](C)CO)C[C@H](C)[C@@H](CN(C)C(=O)Nc2c(C)noc2C)O3)cc1,4[16.7 µM],7,-3,x,x,x
O=C(C[C@H]1C=C[C@H](NC(=O)C2CCC2)[C@@H](CO)O1)NCc1ccncc1,x,-5,3,x,x,x
CCCNC(=O)N1CC2(CN(Cc3cccc(OC)c3)C2)c2c([nH]c3cc(OC)ccc23)[C@H]1CO,x,x,1,x,x,x
COc1ccc(-n2nnc3c(SCC(=O)NCc4ccco4)ncnc32)cc1,-5,1,x,1,-9,36*
CNc1nc(C)c(C(=O)OCC(=O)OC)s1,1,-21,x,1,37*,-2
COc1cc(/C=N/NC(=O)C(=O)NCC2CCCO2)ccc1O (configuration not stated),x,x,x,-1,1,39*
Cc1ccc(CSCC(=O)N(CCC(C)C)c2c(N)n(Cc3ccccc3)c(=O)[nH]c2=O)cc1,6,5,-19,-1,x,-11
COc1cc(CN2C[C@@H](CO)O[C@@H](n3cnc4c(N5CCN(c6ccccc6)CC5)ncnc43)C2)cc(OC)c1OC,0,14,-6,-2,x,37*
CNC(=O)c1ccccc1Sc1ccccc1C#N,-1,3,-15,1,7,32*
C[C@H](CO)N1C[C@H](C)[C@@H](CN(C)Cc2cccc(F)c2)Oc2ncc(C#C[C@@H](C)O)cc2C1=O,7[16.7 µM],-1,1,x,x,x
CC(C)(O)c1cn([C@@H]2C[C@@H]3O[C@@H](CO)CC[C@@H]3O[C@@H]2CCc2ccc(-c3cccnc3)cc2)nn1,x,x,-7,x,x,x
CCOC(=O)C1=NOC(COc2ccccc2C=O)C1 (configuration not stated),x,x,-9,0,-5,-2
COCCn1nnnc1SCC(=O)c1ccc(F)cc1,7,17,x,0,-3,-3
COc1cccc(-c2ccc3c(c2)[C@@H]2[C@@H](CCN2C(=O)Nc2ccccc2OC)[C@@H](CO)N3C)c1,-6[16.7 µM],16,60*,x,x,x
C[C@@H]1CN([C@@H](C)CO)C(=O)c2cc(-c3cncnc3)cnc2O[C@@H]1CN(C)Cc1ccccc1,x,x,-2,x,x,x
c1ccn2c(SCc3ccc4c(c3)OCO4)nnc2c1,0,-2,x,1,-4,24*
COCC(=O)N(C)C[C@@H]1Oc2ncc(C#Cc3ccc(OC)cc3)cc2C(=O)N([C@H](C)CO)C[C@H]1C,-2[16.7 µM],-2,-13,x,x,x
CCCCOc1ccccc1C1CC(=O)NC2=C1C(=O)CCC2 (configuration not stated),109*,-1,x,22,-12,10
Cc1[nH][nH]c(=O)c1C(c1c(C)[nH][nH]c1=O)c1cn(Cc2cccc3ccccc23)c2ccccc12,-1,-22,x,11,-7,-1
